Test results as given in PubChem BioAssay.
The source made the active and inactive calls.

What was measured:
[1] = binders of probe aFSTL3 on microarray, primary screen, stem cell growth factor project, biochemical, small-molecule microarray, fluorescence 635/667 (AID 1064); conditions: higher = more signal;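 also: measures binding of the biotinylated anti-FSTL3 antibody to printed compounds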
[2] = binders from COS7 lysate, DM2A8 probe, primary screen, torsin A project, cell lysate, small-molecule microarray, fluorescence 635/667 (AID 1065); conditions: higher = more signal, COS7 lysate expressing mutant human TOR1A
[3] = binders of probe aFGF2 on microarray, primary screen, stem cell growth factor project, biochemical, small-molecule microarray, fluorescence 635/667 (AID 1067); conditions: higher = more signal;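 also: measures binding of biotinylated aFGF2 protein to printed compounds on slides; z-score merges feature fluorescence and signal-to-noise across triplicate slides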
[4] = binders of probe aFGF10 on microarray, primary screen, stem cell growth factor project, biochemical, small-molecule microarray, fluorescence 635/667 (AID 1071); conditions: higher = more signal;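 also: score merges 667 nm spot intensity and signal to noise from triplicate slides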
[5] = target: Neurogenic locus notch homolog protein 2 (Homo sapiens) (UniProt Q04721); assay: Notch2 binders on small-molecule microarrays, primary screen, biochemical, small-molecule microarray, 635 nm fluorescence, stem cell growth factors (AID 1073); conditions: Notch2 binding, higher = more signal
[6] = target: Pro-neuregulin-1, membrane-bound isoform (Homo sapiens) (UniProt Q02297); assay: NRG1 binders on small-molecule microarrays, primary screen, psychiatric disease protein project, biochemical, small-molecule microarray, fluorescence 635/667 (AID 1075); conditions: NRG1 binding, 635 nm fluorescence, higher = more signal;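 also: score combines 667 nm spot fluorescence with signal to noise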
[7] = test system: Neuregulin-1 EGF-like domain; assay: binders of neuregulin-1 EGF-like domain, primary screen, biochemical, small-molecule microarray, 635 nm fluorescence (AID 1081); conditions: small-molecule microarray binding, higher = more signal;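 also: binding of the protein to compounds printed on small-molecule microarray slides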
[8] = FRG1 promoter luciferase signal modulators, primary screen, FRG1 inhibition for FSHD, cell-based, C2C12 myotubes, firefly/Renilla luciferase, luminescence (AID 1084); conditions: higher = more signal, called active from +8 up or from −8 down
[9] = binders of probe aFST on microarray, primary screen, stem cell growth factor project, biochemical, small-molecule microarray, fluorescence 635/667 (AID 1086); conditions: higher = more signal;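 also: score merges 667 nm fluorescence with signal-to-noise of each printed compound spot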
[10] = binders of probe aHhip on microarray, primary screen, stem cell growth factor project, biochemical, small-molecule microarray, fluorescence 635/667 (AID 1087); conditions: higher = more signal;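 also: score merges spot fluorescence at 667nm with spot signal to noise ratio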
[11] = test system: PRMT1 (protein arginine N-methyltransferase 1); assay: PRMT1 binders on small-molecule microarrays, primary screen, biochemical, small-molecule microarray, 635 nm fluorescence (AID 1088); conditions: small-molecule microarray binding, higher = more signal;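 also: binding of Prmt1 protein to compounds spotted on small-molecule microarray slides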
[12] = yeast growth modulation, basal conditions, primary screen, YJM789 clinical isolate, OD600, 24 h (AID 1089);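 also: growth of clinical yeast isolate S. cerevisiae YJM 789 seeded 1000 cells per well; test concentration not given here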; conditions: S. cerevisiae YJM789 growth, higher = more signal, called active from +8 up or from −8 down
[13] = fission yeast growth modulation, primary screen, strain 972, OD600, 24 h, no modulator (AID 1090);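 also: basal condition with compound alone and no growth modifier present; test concentration not given here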; conditions: S. pombe 972 growth, higher = more signal, called active from +8 up or from −8 down
[14] = S. cerevisiae growth modulation with rapamycin, primary screen, strain BY4716, OD600, 96 h (AID 1091); conditions: higher = more signal, called active from +8 up or from −8 down; also: test concentration not given here
[15] = target: Torsin-1A-interacting protein 2 (Homo sapiens) (UniProt Q8NFQ8); assay: LULL1 binders on small-molecule microarray, primary screen, cell lysate, human LULL1 lysate, 635/667 nm fluorescence (AID 1092); conditions: hLULL1 lysate binding, 635 nm fluorescence, higher = more signal;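 also: probe is lysate of COS7 cells overexpressing human LULL1; score merges per-feature 667 nm fluorescence with signal-to-noise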
[16] = E. coli growth modulation, two-sided OD650, primary screen, E. coli filamentation project, strain DRC41, 24 h (AID 1093); conditions: OD650, 24 h, higher = more signal, called active from +8 up or from −8 down;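 also: MC1000 strain lacking acrAB efflux and sulA so SOS filamentation is blocked; test concentration not given here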
[17] = small-molecule microarray binders of probe aLefty2, primary screen, biochemical, biotinylated probe, 635/667 nm fluorescence (AID 1094); conditions: higher = more signal;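 also: score merges spot fluorescence near 667 nm with spot signal-to-noise ratio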
[18] = test system: Noggin (protein binding on small-molecule microarray); assay: Noggin binders on small-molecule microarray, primary screen, biochemical, 635/667 nm fluorescence (AID 1095); conditions: 635 nm fluorescence, higher = more signal;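 also: score merges 667 nm feature fluorescence with signal to noise over triplicate slides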
[19] = target: Neurogenic locus notch homolog protein 3 (Homo sapiens) (UniProt Q9UM47); assay: NOTCH3 binders on small-molecule microarray, primary screen, biochemical, 635/667 nm fluorescence (AID 1096); conditions: NOTCH3 binding, 635 nm fluorescence, higher = more signal
[20] = small-molecule microarray binders of probe aEGFR, primary screen, biochemical, biotinylated probe, 635/667 nm fluorescence (AID 1097); conditions: higher = more signal;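 also: probe is a biotinylated anti-EGFR antibody binding compounds printed on slides; score combines fluorescence near 667 nm and signal to noise of each spot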

Pro-neuregulin-1, membrane-bound isoform (Homo sapiens), sequence (Q02297 whole entry, looked up, the tested form may be a part, canonical isoform): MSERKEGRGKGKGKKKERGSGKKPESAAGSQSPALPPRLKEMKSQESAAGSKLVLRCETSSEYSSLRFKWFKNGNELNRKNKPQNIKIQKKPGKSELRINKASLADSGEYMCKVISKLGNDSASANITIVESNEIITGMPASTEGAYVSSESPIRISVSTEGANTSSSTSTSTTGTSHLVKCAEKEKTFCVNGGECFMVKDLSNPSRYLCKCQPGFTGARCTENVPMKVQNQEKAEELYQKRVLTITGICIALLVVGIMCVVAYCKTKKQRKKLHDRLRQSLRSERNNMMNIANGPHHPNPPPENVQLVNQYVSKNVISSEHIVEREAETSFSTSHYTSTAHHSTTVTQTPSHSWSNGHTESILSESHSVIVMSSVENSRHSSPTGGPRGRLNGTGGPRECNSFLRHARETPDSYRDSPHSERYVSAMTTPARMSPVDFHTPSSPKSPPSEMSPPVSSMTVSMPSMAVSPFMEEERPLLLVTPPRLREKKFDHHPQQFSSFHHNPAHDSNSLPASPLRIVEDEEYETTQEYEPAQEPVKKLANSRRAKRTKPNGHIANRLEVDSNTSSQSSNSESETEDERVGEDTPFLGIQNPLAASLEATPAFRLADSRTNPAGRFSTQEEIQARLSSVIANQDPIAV
Torsin-1A-interacting protein 2 (Homo sapiens), sequence (Q8NFQ8 whole entry, looked up): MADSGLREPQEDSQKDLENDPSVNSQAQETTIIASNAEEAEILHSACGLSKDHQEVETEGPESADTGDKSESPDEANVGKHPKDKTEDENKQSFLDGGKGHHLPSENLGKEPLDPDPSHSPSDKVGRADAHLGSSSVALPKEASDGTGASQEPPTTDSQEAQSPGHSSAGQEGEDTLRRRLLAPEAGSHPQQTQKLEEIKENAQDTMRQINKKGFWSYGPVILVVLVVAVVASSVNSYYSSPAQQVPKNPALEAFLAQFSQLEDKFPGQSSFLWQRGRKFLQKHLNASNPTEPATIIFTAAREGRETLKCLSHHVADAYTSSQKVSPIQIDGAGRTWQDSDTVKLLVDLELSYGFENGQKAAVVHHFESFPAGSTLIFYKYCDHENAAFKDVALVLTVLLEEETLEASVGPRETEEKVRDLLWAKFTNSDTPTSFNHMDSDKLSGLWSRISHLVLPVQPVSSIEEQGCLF
Neurogenic locus notch homolog protein 3 (Homo sapiens), sequence (Q9UM47 whole entry, looked up): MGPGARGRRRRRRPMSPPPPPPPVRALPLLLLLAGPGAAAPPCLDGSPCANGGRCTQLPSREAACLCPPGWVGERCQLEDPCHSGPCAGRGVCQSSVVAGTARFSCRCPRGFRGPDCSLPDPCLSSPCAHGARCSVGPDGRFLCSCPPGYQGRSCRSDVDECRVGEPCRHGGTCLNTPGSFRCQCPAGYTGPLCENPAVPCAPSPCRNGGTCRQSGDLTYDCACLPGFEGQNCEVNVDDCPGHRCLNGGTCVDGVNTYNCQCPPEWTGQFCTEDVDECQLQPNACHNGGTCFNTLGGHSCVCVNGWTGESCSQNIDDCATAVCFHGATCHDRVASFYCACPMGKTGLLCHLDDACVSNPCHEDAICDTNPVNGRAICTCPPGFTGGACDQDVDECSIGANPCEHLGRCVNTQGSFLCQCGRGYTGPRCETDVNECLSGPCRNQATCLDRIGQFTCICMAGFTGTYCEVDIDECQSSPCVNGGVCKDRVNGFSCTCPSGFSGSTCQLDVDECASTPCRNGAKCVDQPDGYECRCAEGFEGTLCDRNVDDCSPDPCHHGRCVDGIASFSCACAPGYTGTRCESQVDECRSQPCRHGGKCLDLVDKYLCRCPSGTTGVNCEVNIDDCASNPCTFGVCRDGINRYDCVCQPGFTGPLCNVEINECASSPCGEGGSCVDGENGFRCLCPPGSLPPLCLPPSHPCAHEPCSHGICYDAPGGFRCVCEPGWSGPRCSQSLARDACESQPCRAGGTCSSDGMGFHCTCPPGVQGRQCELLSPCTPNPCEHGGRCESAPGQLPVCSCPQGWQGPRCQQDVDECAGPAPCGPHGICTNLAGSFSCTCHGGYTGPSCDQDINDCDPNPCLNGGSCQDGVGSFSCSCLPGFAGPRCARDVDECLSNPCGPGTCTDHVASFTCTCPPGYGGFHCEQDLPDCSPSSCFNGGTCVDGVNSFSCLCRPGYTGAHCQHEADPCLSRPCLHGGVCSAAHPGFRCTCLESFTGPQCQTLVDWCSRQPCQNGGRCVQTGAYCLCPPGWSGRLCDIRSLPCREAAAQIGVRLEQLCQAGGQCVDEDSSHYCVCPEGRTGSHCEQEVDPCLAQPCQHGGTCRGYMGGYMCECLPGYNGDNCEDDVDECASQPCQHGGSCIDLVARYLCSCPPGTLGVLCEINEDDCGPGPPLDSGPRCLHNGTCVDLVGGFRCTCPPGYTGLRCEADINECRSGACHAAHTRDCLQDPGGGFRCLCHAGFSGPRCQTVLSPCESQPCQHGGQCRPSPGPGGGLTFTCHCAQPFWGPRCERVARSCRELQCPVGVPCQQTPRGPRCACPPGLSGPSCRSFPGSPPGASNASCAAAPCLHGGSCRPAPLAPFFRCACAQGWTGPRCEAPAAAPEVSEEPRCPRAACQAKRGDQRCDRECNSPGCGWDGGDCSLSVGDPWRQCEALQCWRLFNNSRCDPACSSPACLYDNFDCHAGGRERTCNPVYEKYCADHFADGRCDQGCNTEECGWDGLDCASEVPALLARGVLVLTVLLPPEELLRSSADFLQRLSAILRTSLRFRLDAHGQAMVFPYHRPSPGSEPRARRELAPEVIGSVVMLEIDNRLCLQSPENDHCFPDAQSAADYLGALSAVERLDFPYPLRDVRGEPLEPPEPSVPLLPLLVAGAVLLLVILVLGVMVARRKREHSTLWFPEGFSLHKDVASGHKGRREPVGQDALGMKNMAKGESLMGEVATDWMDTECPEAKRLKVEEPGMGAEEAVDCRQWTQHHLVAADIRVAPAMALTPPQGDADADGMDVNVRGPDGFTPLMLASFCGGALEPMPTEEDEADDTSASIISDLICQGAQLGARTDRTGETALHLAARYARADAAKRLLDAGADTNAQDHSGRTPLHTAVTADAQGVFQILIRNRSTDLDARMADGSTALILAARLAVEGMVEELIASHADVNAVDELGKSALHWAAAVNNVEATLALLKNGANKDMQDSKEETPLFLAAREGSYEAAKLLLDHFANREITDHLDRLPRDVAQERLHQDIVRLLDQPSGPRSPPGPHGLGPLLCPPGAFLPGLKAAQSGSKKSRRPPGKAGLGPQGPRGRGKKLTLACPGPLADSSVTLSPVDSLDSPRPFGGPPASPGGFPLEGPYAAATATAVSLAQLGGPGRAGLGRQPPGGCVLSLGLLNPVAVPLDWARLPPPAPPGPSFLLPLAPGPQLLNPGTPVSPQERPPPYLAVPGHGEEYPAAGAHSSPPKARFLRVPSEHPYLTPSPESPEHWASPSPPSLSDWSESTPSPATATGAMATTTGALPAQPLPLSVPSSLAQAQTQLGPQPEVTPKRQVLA

## CCCNC(=O)OC[C@H]1O[C@H](CCON=C(C)CCC(=O)OC[C@H]2O[C@H](c3ccccc3)C=C[C@@H]2Oc2ccc(OC)cc2)C=C[C@@H]1Oc1ccc(OC)cc1
[1]
  composite z-score: -0.302
[2]
  composite z-score: 0.21
[3]
  composite z-score: -0.127
[4]
  composite z-score: -0.178
[5]
  composite z-score: -0.843
[6]
  composite z-score: -0.311
[7]
  composite z-score: -0.731
[8]
  z-score: 0.862 (inactive)
[9]
  composite z-score: 0.0494
[10]
  composite z-score: -0.0618
[11]
  composite z-score: -1.37
[12]
  z-score: -1.66 (inactive)
[13]
  z-score: 0.702 (inactive)
[14]
  z-score: -0.59 (inactive)
[15]
  composite z-score: -1.09
[16]
  z-score: 0.0967 (inactive)
[17]
  composite z-score: -0.0982
[18]
  composite z-score: -0.184
[19]
  composite z-score: -0.619
[20]
  composite z-score: -0.042

## O=C1CCCC=C1C(O)CCOC(c1ccccc1)(c1ccccc1)c1ccccc1 (stereo not given)
[1]
  composite z-score: -0.282
[2]
  composite z-score: 0.422
[3]
  composite z-score: -0.144
[4]
  composite z-score: 0.0954
[5]
  composite z-score: -0.0617
[6]
  composite z-score: -0.229
[7]
  composite z-score: -0.132
[8]
  z-score: -0.0611 (inactive)
[9]
  composite z-score: -0.405
[10]
  composite z-score: -0.069
[11]
  composite z-score: -0.758
[12]
  z-score: 0.162 (inactive)
[13]
  z-score: -1.92 (inactive)
[14]
  z-score: 1.55 (inactive)
[15]
  composite z-score: -0.626
[16]
  z-score: -0.0634 (inactive)
[17]
  composite z-score: -0.186
[18]
  composite z-score: 0.547
[19]
  composite z-score: 0.103
[20]
  composite z-score: -0.198

## COC(=O)[C@@H]1CC[C@H](C)[C@@H](c2ccc(C)cc2)N1C(=O)c1ccc(C=NOC[C@@H](C)[C@H](OCc2ccccc2)C(C)C)cc1
[1]
  composite z-score: -0.613
[2]
  composite z-score: 0.191
[3]
  composite z-score: -0.0707
[4]
  composite z-score: 0.41
[5]
  composite z-score: 1.13
[6]
  composite z-score: 0.855
[7]
  composite z-score: 1
[8]
  z-score: -0.229 (inactive)
[9]
  composite z-score: 0.38
[10]
  composite z-score: 0.0373
[11]
  composite z-score: 1.55
[12]
  z-score: -2.56 (inactive)
[13]
  z-score: -6.29 (inactive)
[14]
  z-score: -1.51 (inactive)
[15]
  composite z-score: 1.3
[16]
  z-score: 0.862 (inactive)
[17]
  composite z-score: -0.244
[18]
  composite z-score: 0.573
[19]
  composite z-score: 1.09
[20]
  composite z-score: 0.102

## CC(C)=CCCC(C)=CCON=C1C[C@@H](O)[C@@H](O)[C@@H]2[C@@H]3C(=O)N(c4ccc(F)cc4F)C(=O)[C@@H]3CC[C@H]12
[1]
  composite z-score: -0.292
[2]
  composite z-score: 0.611
[3]
  composite z-score: -0.174
[4]
  composite z-score: 0.03
[5]
  composite z-score: 1
[6]
  composite z-score: 1.06
[7]
  composite z-score: 0.849
[8]
  z-score: -0.389 (inactive)
[9]
  composite z-score: 0.573
[10]
  composite z-score: 0.0976
[11]
  composite z-score: 1.54
[12]
  z-score: -0.912 (inactive)
[13]
  z-score: -0.964 (inactive)
[14]
  z-score: -1.53 (inactive)
[15]
  composite z-score: 2.05
[16]
  z-score: -0.159 (inactive)
[17]
  composite z-score: -0.0413
[18]
  composite z-score: 0.819
[19]
  composite z-score: 1.09
[20]
  composite z-score: -0.0372

## O=C1[C@H]2[C@H]3[C@H](O)[C@H](O)CC(=NOC[C@@H](O)COCc4ccco4)[C@H]3CC[C@H]2C(=O)N1c1ccc(F)cc1F
[1]
  composite z-score: -0.191
[2]
  composite z-score: 0.862
[3]
  composite z-score: -0.142
[4]
  composite z-score: 0.0434
[5]
  composite z-score: -0.853
[6]
  composite z-score: -0.452
[7]
  composite z-score: 1.23
[8]
  z-score: -1.53 (inactive)
[9]
  composite z-score: -0.999
[10]
  composite z-score: -0.0047
[11]
  composite z-score: -0.012
[12]
  z-score: -3.68 (inactive)
[13]
  z-score: -1.99 (inactive)
[14]
  z-score: -1.97 (inactive)
[15]
  composite z-score: -0.701
[16]
  z-score: -1.13 (inactive)
[17]
  composite z-score: -0.469
[18]
  composite z-score: -0.349
[19]
  composite z-score: -0.927
[20]
  composite z-score: -0.165
